According to PubChem BioAssay (NCATS):
Values joined by “and” are separate entries in the source; they are usually repeats but may differ in a detail not shown here. Equal entries are not always repeated. Records with an inconclusive call do not appear. A structure can be active in one record and inactive in another. Unmarked numbers belong to inactive results. Active and inactive are the calls of the source. Calls come from the whole dose curve; as a rule, active = well fitted inhibition curve with a large enough effect; inconclusive = small, poorly fitted or top-dose-only effect; inactive = flat fitted curve, though single readings scatter.

What was measured:
CRL-7250 = normal cell line; test: Cytotoxic Profiling of Annotated Libraries Using Quantitative High-Throughput Screening (AID 1296008); conditions: Five cell lines viability, CellTiter-Glo ATP luminescence, 48-72 h; max response: stronger effect = lower value
How it was run: (§1)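 Compounds were pin-transferred onto cells and incubated 48 or 72 hr at 37 degree Celsius, 95% humidity. CellTiter-Glo was added, plates sat 10 min at room temperature, then ATP-coupled luminescence was imaged as the viability read-out.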

HEK293 = test: as above; conditions: Five cell lines viability, CellTiter-Glo ATP luminescence, 48-72 h; max response: stronger effect = lower value
How it was run: as §1

KB-3-1 = test: as above; conditions: Five cell lines viability, CellTiter-Glo ATP luminescence, 48-72 h; max response: stronger effect = lower value
How it was run: as §1

NIH3T3 = test: as above; conditions: Five cell lines viability, CellTiter-Glo ATP luminescence, 48-72 h; max response: stronger effect = lower value
How it was run: as §1

MCC-13 = test: qHTS assay to identify novel small-molecules to repurpose for Merkel cell carcinoma treatment (AID 1296009); conditions: MCC and control cell lines, CellTiter-Glo viability, 72 h; series mostly up to 46 µM
How it was run: (§2)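 Viability readout: ATP luminescence (CellTiter-Glo) after 72 hr drug exposure at 37 degree celsius. Dose-response format was 8 points for NPC and 11 points for MIPE; data normalized to in-plate controls.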

HaCat [1] = test: Cytotoxic Profiling of Annotated Libraries Using Quantitative High-Throughput Screening (AID 1296008); conditions: Five cell lines viability, CellTiter-Glo ATP luminescence, 48-72 h; max response: stronger effect = lower value
How it was run: as §1

HACAT [2] = test: qHTS assay to identify novel small-molecules to repurpose for Merkel cell carcinoma treatment (AID 1296009); conditions: MCC and control cell lines, CellTiter-Glo viability, 72 h; at 44.8 µM (top of the series) unless noted
How it was run: as §2
% is set by controls: 0 for no effect and ±100 for the full control effect; potency is the fitted concentration of half-maximal effect.
Note: nearly all actives have a fitted effect of over 60% in size.

N[C@H]1CN(c2c(F)cc3c(=O)c(C(=O)O)cn(C4C[C@@H]4F)c3c2Cl)CC12CC2 (some centres not stated)
max response (CRL-7250): -23.8% | max response (HEK293): -9.37% | max response (KB-3-1): -14.1% | outcome (NIH3T3): inactive | Potency (MCC-13): inactive

CC(C)c1cnn2c(NCc3ccccc3)cc(NCCCCCCN)nc12
outcome (CRL-7250): inactive | outcome (HaCat [1]): inactive | max response (KB-3-1): 3.97% | max response (NIH3T3): 0.624% | outcome (HACAT [2]): inactive | Potency (MCC-13): inactive

O=C(Nc1nnc(-c2ccco2)o1)c1cc(-c2ccccc2)nc2ccccc12
Potency (CRL-7250): 16600 nM (active) | max response (HaCat [1]): -46%

Cn1cc(-c2cnn3c(N)c(Br)c([C@H]4CCCNC4)nc23)cn1
Potency (CRL-7250): 20900 nM (active) | Potency (HEK293): 418 nM (active) | Potency (KB-3-1): 10500 nM (active) | Potency (NIH3T3): 662 nM (active) | Potency (MCC-13): inactive

Cc1ccc(O)c(C(CCN(C(C)C)C(C)C)c2ccccc2)c1 (configuration not stated)
outcome (CRL-7250): inactive | outcome (HaCat [1]): inactive | outcome (KB-3-1): inactive | outcome (NIH3T3): inactive | outcome (HACAT [2]): inactive | Potency (MCC-13): inactive

O=c1[nH]c(=O)n([C@H]2C[C@@H](O)[C@@H](CO)O2)cc1F
Potency (CRL-7250): 18700 nM (active) | Potency (HEK293): 52.6 nM (active) | Potency (KB-3-1): 13200 nM (active) | Potency (NIH3T3): 18.7 nM (active) | Potency (MCC-13): 332 nM (active)

O=C1NC(=O)C(=Cc2ccc3nccc(-c4ccncc4)c3c2)S1
Potency (CRL-7250): 52.6 nM (active) | Potency (HEK293): 74.3 nM (active) | Potency (KB-3-1): 148 nM (active) | Potency (NIH3T3): 209 nM (active) | Potency (MCC-13): 1870 nM (active)

CC(=CC(=O)Nc1ccccc1C(=O)O)c1ccc2ccccc2c1
max response (CRL-7250): -3.34% | outcome (HaCat [1]): inactive | max response (KB-3-1): -21% | max response (NIH3T3): -22.4% | outcome (HACAT [2]): inactive | Potency (MCC-13): inactive

COC1=C2C[C@@H](C)C[C@H](OC)[C@@H](O)[C@@H](C)C=C(C)[C@H](OC(N)=O)[C@@H](OC)C=CC=C(C)C(=O)NC(=CC1=O)C2=O
Potency (CRL-7250): 7430 nM (active) | Potency (HEK293): 4690 nM (active) | Potency (KB-3-1): 2090 nM (active) | Potency (NIH3T3): 9350 nM (active)

C[C@@H]1CC[C@@]2(OC1)OC1CC3C4CC=C5CC(O)CCC5(C)C4CCC3(C)C1[C@@H]2C (some centres not stated)
max response (CRL-7250): -6.42% | Potency (HEK293): 10500 nM (active) | max response (KB-3-1): -6.71% | max response (NIH3T3): -12.1% | Potency (MCC-13): inactive

COc1ccc(C[C@@H](C)[C@@H](C)Cc2ccc(OC)c(OC)c2)cc1OC
Potency (CRL-7250): 3320 nM (active) | max response (HaCat [1]): 3.58% | Potency (KB-3-1): 2960 nM (active) | Potency (NIH3T3): 2350 nM (active)

C[C@](Cc1c[nH]c2ccccc12)(NC(=O)OC1C2CC3CC(C2)CC1C3)C(=O)NC[C@H](NC(=O)CCC(=O)O)c1ccccc1 (some centres not stated)
outcome (CRL-7250): inactive | outcome (HaCat [1]): inactive | max response (KB-3-1): -2.86% | max response (NIH3T3): -5.4% | outcome (HACAT [2]): inactive | Potency (MCC-13): inactive

NS(=O)(=O)OC[C@@H]1C[C@@H](n2ccc3c(N[C@H]4CCc5ccccc54)ncnc32)C[C@H]1O
Potency (CRL-7250): 2640 nM (active) | Potency (HEK293): 526 nM (active) | max response (NIH3T3): -27.1% | Potency (MCC-13): 5900 nM (active)

CO[C@@H]1[C@@H](O)[C@H](O)[C@@H](n2c3c(Cl)cccc3c3c4c(c5c6cccc(Cl)c6[nH]c5c32)C(=O)NC4=O)O[C@@H]1CO
Potency (CRL-7250): 3720 nM (active) | Potency (HaCat [1]): 3320 nM (active) | Potency (KB-3-1): 2960 nM (active) | Potency (NIH3T3): 1660 nM (active)

CCN(CC)CCNC(=O)c1c(C)[nH]c(C=C2C(=O)Nc3ccc(F)cc32)c1C
Potency (CRL-7250): 340 nM (active) | Potency (HEK293): 270 nM (active) | Potency (KB-3-1): 2150 nM (active) | Potency (MCC-13): 42900 nM (active)

Cc1ccc([N+](=O)[O-])cc1S(=O)(=O)N(C)N=Cc1cnc2ccc(Br)cn12
Potency (CRL-7250): 18.7 nM (active) | Potency (HEK293): 23.5 nM (active) | Potency (KB-3-1): 20.9 nM (active) | Potency (NIH3T3): 74.3 nM (active)

c1ccc(CNc2nc(NCc3ccccc3)c3ccccc3n2)cc1
max response (CRL-7250): -7.33% | Potency (HEK293): 14800 nM (active) | Potency (KB-3-1): 26400 nM (active) | Potency (MCC-13): inactive

N=c1ccn2c(n1)O[C@H]1[C@@H](O)[C@@H](CO)O[C@H]12
max response (CRL-7250): -13.3% | Potency (HEK293): 4180 nM (active) | max response (KB-3-1): -23.9% | Potency (NIH3T3): 3320 nM (active)

CCS(=O)(=O)Nc1ccc2[nH]c(O)c(C(=Nc3ccc(CN4CCCCC4)cc3)c3ccccc3)c2c1
Potency (CRL-7250): 1320 nM (active) | Potency (HEK293): 743 nM (active) | Potency (KB-3-1): 9350 nM (active) | Potency (NIH3T3): 264 nM (active) | Potency (MCC-13): 5260 nM (active)

C=C1C(=CC=C2CCC[C@]3(C)[C@@H]([C@H](C)CCCC(C)(C)O)CC[C@@H]23)C[C@@H](O)C[C@@H]1O
max response (CRL-7250): -5.17% | outcome (HaCat [1]): inactive | max response (KB-3-1): -11.2% | Potency (NIH3T3): 3.3 nM (active) | outcome (HACAT [2]): inactive

CN(C)CC(=O)N1CCC(c2ccc(NC(=O)c3ncc(C#N)[nH]3)c(C3=CCCCC3)c2)CC1
outcome (CRL-7250): inactive | max response (HaCat [1]): 3.1% | outcome (HaCat [1]): inactive | max response (KB-3-1): 3.44% and -16.9% | Potency (NIH3T3): 920 nM (active) | max response (NIH3T3): 0.938% | outcome (HACAT [2]): inactive | Potency (MCC-13): inactive

O=C(NCc1ccccc1)[C@H](Cc1ccccc1)NC(=O)[C@@H]1O[C@@H]1C(=O)NCCc1ccc(O)cc1
outcome (CRL-7250): inactive | outcome (HaCat [1]): inactive | max response (KB-3-1): 8.9% | max response (NIH3T3): 3.87% | outcome (HACAT [2]): inactive | Potency (MCC-13): inactive
